Experimental data: PubChem BioAssay AID1159580 (chemical genetic matrix, 2015)
Hit rate of the full screen: of about 5,500 compounds, about 2,000 (36%) were called active. Roughly 18% stayed inconclusive and do not appear here. No stated cut-off is given here; in the data, active means normalized growth mostly below about 0.91 (no sharp cut-off); inconclusive means no clear call, values can overlap the other calls; inactive means mostly above about 0.92. The list shows a part of the results.

Test: chemical genetic growth profiling, strain panel (AID 1159580);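 further: tested at 20 µM; growth read once vehicle control cultures reached saturation at 30 °C; 1 = growth at the plate median or of vehicle wells; lower values mean less growth of the strain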
Conditions: S. cerevisiae deletion strains, growth OD

Measured: normalized growth

COc1cc(C)c2c(=O)cc(-c3ccccc3)oc2c1
inactive: locus YJL187C, strain SWE1 (second series), hits give low values 0.954 | locus YJL187C, strain SWE1, hits give low values 0.933 | locus YJR043C, strain POL32, hits give low values 1.03 | locus YKL009W, strain mrt4, hits give low values 0.954 | locus YKL068W, hits give low values 0.966 | locus YKL085W, strain MDH1 (second series), hits give low values 0.965 | locus YKL085W, strain MDH1, hits give low values 0.965 | locus YKR001C, strain vps1, hits give low values 0.982 | locus YKR091W, strain srl3, hits give low values 0.934 | locus YLL001W, strain dnm1, hits give low values 0.932 | locus YLL026W, hits give low values 0.944 | locus YLL041C, strain sdh2, hits give low values 0.935 | locus YLR039C, strain RIC1, hits give low values 1.08 | locus YLR058C, strain SHM2, hits give low values 0.975 | locus YLR102C, strain apc9, hits give low values 0.974 | locus YLR258W, strain gsy2, hits give low values 0.921 | locus YLR262C, strain YPT6, hits give low values 1.05 | locus YLR268W, strain sec22, hits give low values 0.958 | locus YLR330W, strain CHS5, hits give low values 0.973 | locus YLR342W, strain FKS1 (second series), hits give low values 0.979 | locus YLR357W, strain rsc2, hits give low values 0.87 | locus YLR370C, strain arc18, hits give low values 0.945 | locus YLR371W, strain rom2, hits give low values 0.966 | locus YLR384C, strain iki3, hits give low values 0.925 | locus YLR418C, strain cdc73, hits give low values 0.843 | locus YML016C, strain PPZ1, hits give low values 0.972 | locus YML032C, strain rad52, hits give low values 0.968 | locus YML120C, strain ndi1, hits give low values 0.941 | locus YML124C, strain tub3, hits give low values 0.973 | locus YMR058W, strain fet3, hits give low values 0.917 | locus YMR078C, strain ctf18, hits give low values 0.952 | locus YMR125W, strain sto1, hits give low values 0.929 | locus YMR129W, hits give low values 0.937 | locus YMR223W, strain ubp8, hits give low values 0.967 | locus YMR231W, strain pep5, hits give low values 0.951 | locus YMR307W, strain GAS1, hits give low values 1.23 | locus YNL067W, strain RPL9B, hits give low values 0.964 | locus YNL209W, strain ssb2, hits give low values 0.961 | locus YNL233W, strain BNI4, hits give low values 0.952 | locus YNL248C, strain rpa49, hits give low values 0.912 | locus YNL250W, strain rad50, hits give low values 0.953 | locus YNL271C, strain bni1, hits give low values 0.944 | locus YNL298W, strain CLA4, hits give low values 0.953 | locus YNL307C, strain MCK1, hits give low values 0.918 | locus YNL322C, strain KRE1 (second series), hits give low values 0.932 | locus YNR049C, strain mso1, hits give low values 0.924 | locus YNR052C, strain pop2, hits give low values 0.958 | locus YOL006C, strain TOP1, hits give low values 0.686 | locus YOL012C, strain htz1 1.23 | locus YOL147C, strain pex11, hits give low values 0.97 | locus YOR001W, strain rrp6, hits give low values 0.932 | locus YOR061W, strain CKA2, hits give low values 0.979 | locus YOR069W, strain VPS5, hits give low values 0.979 | locus YOR070C, strain gyp1, hits give low values 0.93 | locus YOR080W, strain dia2, hits give low values 0.943 | locus YOR083W, strain WHI5, hits give low values 0.907 | locus YOR106W, strain vam3, hits give low values 0.896 | locus YOR136W, strain idh2, hits give low values 0.972 | locus YOR144C, strain elg1, hits give low values 0.968 | locus YOR316C, strain cot1, hits give low values 0.966 | locus YPL106C, strain sse1, hits give low values 0.852 | locus YPL240C, strain hsp82, hits give low values 0.934 | locus YPL256C, strain CLN2, hits give low values 0.872 | locus YPR119W, strain clb2, hits give low values 0.973 | locus YPR141C, strain kar3, hits give low values 0.954 | locus YPR163C, strain tif3, hits give low values 0.982 | locus YPR167C, strain met16, hits give low values 0.958 | strain wtn01, hits give low values 0.968
active: locus YJR066W, strain TOR1, hits give low values 0.814 | locus YKL160W, strain elf1, hits give low values 0.884 | locus YKR026C, strain gcn3, hits give low values 0.92 | locus YLR027C, strain aat2, hits give low values 0.917 | locus YLR113W, strain HOG1, hits give low values 0.721 | locus YLR221C, strain rsa3, hits give low values 0.887 | locus YLR262C, strain YPT6 (second series), hits give low values 0.757 | locus YLR320W, strain mms22, hits give low values 0.728 | locus YLR342W, strain FKS1, hits give low values 0.901 | locus YMR205C, strain PFK2, hits give low values 0.791 | locus YNL071W, strain lat1, hits give low values 0.687 | locus YNL183C, strain NPR1, hits give low values 0.796 | locus YOR184W, strain ser1, hits give low values 0.866 | locus YOR231W, strain MKK1, hits give low values 0.857 | locus YOR265W, strain rbl2, hits give low values 0.922 | locus YOR270C, strain vph1, hits give low values 0.701 | locus YOR290C, strain snf2, hits give low values 0.82 | locus YPL051W, strain arl3, hits give low values 0.904 | locus YPL078C, strain atp4, hits give low values 0.886
